In PubChem BioAssay AID1159506 (National Center for Advancing Translational Sciences (NCATS), 2015):
In all, about 59,000 sequences were measured (the read-out: median about -0.00055, lowest 2% from about -2 on). Many of the other results were omitted from the sample, so the lowest values are more common in it than they were.

Experiment: Identification of proteins required for the processing of the EWS-FLI1 nascent transcript;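 further: robust z of luciferase light less the median z of siRNAs with the same seed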
Details: TC32 Ewing sarcoma NR0B1-luc vs CMV-luc (EWS-FLI1 target promoter against control promoter), 48 h; screened at 20 nM (by protocol)
Protocol: Ewing sarcoma (ES) cells depend on the EWS-FLI1 fusion transcription factor for cell survival. Using an assay of EWS-FLI1 activity and genome-wide siRNA screening we have identified proteins required for the processing of the EWS-FLI1 nascent transcript. Parallel genome-wide siRNA-mediated RNAi screens were conducted in Ewing sarcoma TC32 cell lines expressing a luciferase (luc) reporter protein driven by either the promoter of the EWS-FLI1 target gene NR0B1 (TC32-NR0B1-luc) or the CMV promoter (TC32-CMV-luc). Luciferase activity was assessed 48 hours post siRNA-transfection.
Twenty microl of serum-free media containing Lipofectamine RNAiMax (0.05 microl) was added to wells containing siRNA (0.8 pmol). Lipid and siRNA were allowed to complex for 45 min at ambient temperature before addition of 600 cells in RPMI-1640, 20% FBS to yield final transfection mixtures containing 20 nM siRNA in RPMI-1640, 10% FBS. Luciferase expression was measured using OneGlo (Promega, Madison, WI). The genome-wide screening campaign was conducted using Ambion's human genome library version 4.1 (Ambion, Austin TX). This library targets approximately 21000 human genes, three siRNAs per gene. Each siRNA is arrayed in an individual well of a 384-well plate. Parallel transfections were conducted in TC32-NR0B1-luc and TC32-CMV-luc cell lines and luciferase expression (OneGlo, Promega) was assayed 48 h later on a PerkinElmer Envision 2104 Multilabel plate reader (PerkinElmer, Waltham, MA). Qiagen's AllStars Negative control was incorporated on all screening plates for normalization (16 wells per plate). Qiagen, Germantown, MDsiGL4 was incorporated as a positive transfection control (16 wells per plate) on all plates. […] The raw luciferase data for the NR0B1- and CMV-luc screens were normalized and z-score-MAD transformed using standard methods (Chung et al., 2008). The miRNA-like seed sequence of every siRNA was determined and the median z-score for all siRNA sequences with the same seed sequence was calculated. This z-score was subtracted from the z-score associated with each siRNA with that seed sequence to generate a seed-adjusted z-score value (Z) that was used when the results for the three siRNAs corresponding to each gene were compared (Marine et al., 2012)

Row | Sequence | seed-corrected z-score
1 | UUUCCAUAGGAGACGAUGC against CTSG | 0.0794
2 | UAUUCUGAGAUGCGAAGGC against SLC26A11 | 0.879
3 | UUCUUUAUUGAGUGCAUGG against KLK6 | -1.38
4 | UUUUCGAUUAAACCUUUUC against C17orf58 | -0.0867
5 | AAACCUAUUAGUGAGAACA against TRIML1 | -0.116
6 | UCUUCGGUCAUGAAUGAGG against TAT | -0.586
7 | UUAAUGGUGACCUUGACCU against C19orf47 | -0.413
8 | UCCAUUGAUAGAACCAUCU against HFE2 | -0.476
9 | UUAUGUUUUCCUACUCCAC against TCEAL1 | -2.4
10 | UAGGCAUCCGUAUCCCUGC against FAM131B | 0.847
11 | UACGCUUUCUCUACAGUAC against ZNF606 | 0.237
12 | AUUCUCACCAUAAAGAGCA against LOC729722 | -2.33
13 | AAAUGUACUCGAUCCCAUG against CPA5 | -2.65
14 | UCUGUUGUUAGCACACGUC against NID1 | -0.891
15 | AUACUGUUCACCGAGAAGG against TSPEAR | -3.82
16 | UGCUCCAUCACAAAGGCGG against FN3K | 1.15
17 | UGAGUUUCUUCUCCGUUCU against C11orf97 | -3.81
18 | UGAACCGAGACUGUGGCAC against SERF1B | -0.313
19 | AUCGAUUUUAAUGAACCGC against RPS4X | 1.4
20 | UCAUAGUCCAUUCAGAGUU against CEACAM19 | 0.0695
21 | UUUCAUAAUUGUCUCACUG against MTHFD2 | 0.341
22 | AACCUGAUAAUAACCAGAU against FAM96A | 0.457
23 | UAUCUAAAGAGACCCUGUC against YPEL1 | 1.06

Row | Sequence | seed-corrected z-score
24 | UUUGGAGCCGAAAGCAUUG against TBX4 | -0.381
25 | UUUUGUGCCUGUGCCCUUG against SBK1 | -0.47
26 | UCACUGUCAAUCAUGCGCU against CACNG1 | -1.04
27 | UUCAGAUGUCCGUCUAUGC against ABLIM3 | 0.714
28 | AAUGGUUUCACCGGCAGCG against IFRD2 | -2.09
29 | AUCUGGUUCAUUACAGUAG against BSDC1 | -2.55
30 | AUGGUAACGAGCUGAAUCC against TWF1 | 0.694
31 | UCCUCCUUGUCCAUGAUGC against CDC42EP4 | 0.732
32 | AUAAAUGAUACGGGUGCUC against TPI1 | -0.201
33 | UAGUUGGUUAAAUUGGACC against TEKT3 | -0.0576
34 | UUUCACUCCACUGAAGUAC against CDKL1 | -0.736
35 | AAUGGUAUCAUUCACCUUG against RPS4X | 1.54
36 | UAGCUUCUCACAGACUUUC against KCTD8 | -2.45
37 | UAUCUAGUAGUAGUUCACC against CAB39 | 0.229
38 | UUCGAUAGAGAACAAGUCG against FBXL4 | -1.24
39 | UGACGGCUGGUCGUGAUCU against SPDYE2 | 0.00759
40 | UAGGUAACCAUAGUACUCA against ISY1 | -2.1
41 | UGAACUAUUGGAAUGUCUC against SEC11C | 0.165
42 | UGUGAGAUCAGGAAUUGAC against TMEM65 | -0.934
43 | UACAUAGAAGGUGUUGGGC against CD81 | 0.0377
44 | UUGUCAAAAAGUCCUUUUG against GINS3 | 0.092
45 | UUUUGGACAGGACCGUUGG against SEC24A | 0.282
46 | UUCAUCAAAUUGGACAUCU against ATP6V1E1 | -0.95

Row | Sequence | seed-corrected z-score
47 | UUUAGCUCUGGAACAAUGC against SLC38A1 | 0.0432
48 | UAAUCGUUGGGAUCCAGUC against PCDHA13 | 0.188
49 | UAAUGAGCAGUGACUCUGG against BTBD11 | 0.456
50 | UAGAGGCUCAUCAUAGAUG against GPATCH3 | -0.0793
51 | UUCCGAGUUGCAGAGGUCU against SLURP1 | -0.177
52 | UAGAGUGCUAAGGACAGGG against GFI1B | 0.226
53 | AUGGAUCCAAUUUGAGUUU against NR2F2-AS1 | 1.74
54 | UCUGUCGAUAGUCUUCUCG against STIP1 | 0.345
55 | UACCCAUACGGAGUAGCGA against ASMTL | -0.0723
56 | CUUUCAGCGUGGCUGUUCC against C6orf132 | -4.94
57 | AUACUGGACACUCUUGCCG against RNF5 | -2.86
58 | UUACUAACAUCUUCUCGUC against PKN2 | 0.115
59 | UGAGUUUCAGGUUCUCCGG against CAB39L | -2.64
60 | AUCCAGAUUAGUUUCCCUC against VIM | -2.52
61 | UUGACAGUUUCCAUCAGGC against PLIN3 | 0.105
62 | AGUAUUAUCACGUUAGUGG against NUP88 | -0.85
63 | AGACCUUAUACAGAGCUGC against CAPG | 0.432
64 | UUCUGAUGUAUGUUGAGCC against ZNF350 | -4.18
65 | UACUAGAUGUGGUGCAUCC against RPS6KA3 | 0.496
66 | UAGCUGUCCGUGAAGAUCC against ADCYAP1 | 0.344
67 | UCUGGGCGUAGACAACUGC against CNTFR | -2.12
